± gives the standard deviation of the averaged measurements.
Experiments:
[1] = system: IL-6-GFP PC-9GR; test: cell viability (CCK-8 OD) relative to DMSO control (fraction of control); higher = more viable cells; conditions: compound concentration: 10 uM; treatment time: 48 h
Summary of the method: (§1)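 PC-9 and PC-9GR lung cancer cells carrying a lentiviral construct that overexpresses IL-6-GFP were seeded in 96-well plates at 3000 cells/well. Every compound in a purchased 510-compound library was applied at a final 10 μM for 48 h, and a parallel set of plates was kept for GFP imaging. Cell viability was read by CCK-8 absorbance, taking each well's optical density as a ratio to the vehicle control well. Two independent replicates were run.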

[2] = system: IL-6-GFP PC-9; test: as above; conditions: compound concentration: 10 uM; treatment time: 48 h
Summary of the method: as §1

Compound | cell viability [1] | cell viability [2]
CC1(C)OC2CC3C4CC(F)C5=CC(=O)C=CC5(C)C4(F)C(O)CC3(C)C2(C(=O)CO)O1 (stereo not drawn) [Fluocinolone Acetonide] | 1.26 ± 0.091 | 1 ± 0.015
O=c1[nH]c(=O)n(C2CCCO2)cc1F (stereo not drawn) | 1.11 ± 0.023 | 1.01 ± 0.013
CC12CCC(CC1)C(C)(C)O2 [Eucalyptol] | 1.29 ± 0.37 | 1.33 ± 0.048
COc1ccc2cc1Oc1ccc(cc1)CC1c3cc(c(OC)cc3CCN1C)Oc1c(O)c(OC)cc3c1C(C2)N(C)CC3 (stereo not drawn) [Fangchinoline] | 1.18 ± 0.33 | 1.09 ± 0.13
O=c1oc2cc(O)ccc2s1 [Tioxolone] | 1.06 ± 0.041 | 1.121 ± 0.0078
C=C1CCC2C(C)(COC(=O)CCC(=O)O)C(OC(=O)CCC(=O)O)CCC2(C)C1/C=C/C1=CCOC1=O (stereo not drawn) [Dehydroandrographolide Succinate] | 0.966 ± 0.062 | 1.16 ± 0.016
CCCS(=O)(=O)Nc1ccc(F)c(C(=O)c2c[nH]c3ncc(-c4ccc(Cl)cc4)cc23)c1F [Vemurafenib (PLX4032, RG7204)] | 1.06 ± 0.1 | 1.05 ± 0.15
Cc1c(C(=O)Nc2ccc(N3CC(C)OC(C)C3)nc2)cccc1-c1ccc(OC(F)(F)F)cc1 (stereo not drawn) [Sonidegib (Erismodegib, NVP-LDE225)] | 1.05 ± 0.049 | 1.0769 ± 0.001
O=C1CCCC2C3CCC[N+]4([O-])CCCC(CN12)C34 (stereo not drawn) [Oxymatrine] | 1.47 ± 0.16 | 1.33 ± 0.068
Cc1ccc(Cl)c(Nc2ccccc2C(=O)[O][Na])c1Cl [Meclofenamate Sodium] | 0.983 ± 0.054 | 1.02 ± 0.11
CCOC(=O)c1c(N)sc2c1CCN(Cc1ccccc1)C2.Cl [Tinoridine hydrochloride] | 1.12 ± 0.27 | 1.12 ± 0.061
CN(C)CCCOc1nn(Cc2ccccc2)c2ccccc12.Cl [Benzydamine HCl] | 0.996 ± 0.23 | 0.549 ± 0.52
CC1(C(=O)O)CCC2(C)CCC3(C)C(=CC(=O)C4C5(C)CCC(OC6OC(C(=O)O)C(O)C(O)C6OC6OC(C(=O)O)C(O)C(O)C6O)C(C)(C)C5CCC43C)C2C1.N (stereo not drawn) [Ammonium Glycyrrhizinate] | 1.42 ± 0.25 | 1.31 ± 0.014
Cc1cc(Nc2ncc(Cl)c(Nc3ccccc3S(=O)(=O)C(C)C)n2)c(OC(C)C)cc1C1CCNCC1 [Ceritinib (LDK378)] | 0.091 ± 0.015 | 0.0667 ± 0.041
CN1C(=O)/C(=C2/C(=O)Nc3ccccc32)c2ccccc21 [Meisoindigo] | 1.39 ± 0.44 | 1.02 ± 0.21
O=C(O)Cc1ccccc1Nc1c(Cl)cccc1Cl [Diclofenac acid] | 1.07 ± 0.24 | 1.12 ± 0.17
Nc1ccc(C(=O)[O-])c(O)c1.[Na+] [Sodium 4-Aminosalicylate] | 1.02 ± 0.3 | 0.895 ± 0.055
Cc1ccc(C(C)C)cc2c(C)ccc1-2 [Guaiazulene] | 0.98 ± 0.15 | 0.275 ± 0.37
CN(Cc1cnc2nc(N)nc(N)c2n1)c1ccc(C(=O)NC(CCC(=O)O)C(=O)O)cc1 (stereo not drawn) [Methotrexate] | 0.638 ± 0.078 | 0.54 ± 0.15
C1N2CN3CN1CN(C2)C3 [Methenamine] | 1.09 ± 0.19 | 0.9499 ± 0.009

Compound | cell viability [1] | cell viability [2]
CONC(=O)Nc1ccc(-c2sc3c(c2CN(C)C)c(=O)n(-c2ccc(OC)nn2)c(=O)n3Cc2c(F)cccc2F)cc1 [Relugolix] | 1.41 ± 0.42 | 1.01 ± 0.17
CC(CCC(=O)NCCS(=O)(=O)O)C1CCC2C3C(O)CC4CC(O)CCC4(C)C3CCC12C (stereo not drawn) [Tauroursodeoxycholic Acid (TUDCA)] | 1.2 ± 0.37 | 1.24 ± 0.23
COC(=O)C(Cc1ccccc1)NC(=O)C(N)CC(=O)O (stereo not drawn) [Aspartame] | 1.08 ± 0.091 | 0.819 ± 0.06
O=C(O)c1cc(-c2ccc(F)cc2F)ccc1O [Diflunisal] | 0.789 ± 0.23 | 1.15 ± 0.15
Nc1n[n+]([O-])c2ccccc2[n+]1[O-] [Tirapazamine] | 1.09 ± 0.25 | 0.676 ± 0.12
CC(C)c1nc(N(C)S(C)(=O)=O)nc(-c2ccc(F)cc2)c1/C=C/C(O)CC(O)CC(=O)O (stereo not drawn) [Rosuvastatin] | 1.56 ± 0.24 | 1.12 ± 0.1
Nc1ccc(F)cc1NC(=O)c1ccc(CNC(=O)/C=C/c2cccnc2)cc1 [Tucidinostat (Chidamide)] | 0.836 ± 0.38 | 0.606 ± 0.23
Cc1cnc(NC(=O)C2=C(O)c3ccccc3S(=O)(=O)N2C)s1 [Meloxicam] | 1.2096 ± 0.0007 | 1.4 ± 0.41
CCOc1ccc(Cc2cc(C34OCC(CO)(O3)C(O)C(O)C4O)ccc2Cl)cc1 (stereo not drawn) [Ertugliflozin] | 1.43 ± 0.46 | 0.987 ± 0.16
NC(=O)NO [Hydroxyurea] | 1.32 ± 0.077 | 0.839 ± 0.1
CC1(C(=O)O)CCC2(C)CCC3(C)C(=CC(=O)C4C5(C)CCC(OC6OC(C(=O)O)C(O)C(O)C6OC6OC(C(=O)O)C(O)C(O)C6O)C(C)(C)C5CCC43C)C2C1 (stereo not drawn) [Glycyrrhizin (Glycyrrhizic Acid)] | 1.47 ± 0.11 | 1.29 ± 0.022
O=C(O)CCCN1CCC(OC(c2ccc(Cl)cc2)c2ccccn2)CC1.O=S(=O)(O)c1ccccc1 (stereo not drawn) [Bepotastine Besilate] | 0.9937 ± 0.0023 | 0.84 ± 0.015
Cc1ccc(-c2ncc(Cl)cc2-c2ccc(S(C)(=O)=O)cc2)cn1 [Etoricoxib] | 0.855 ± 0.092 | 1.21 ± 0.029
O=C(O)CCC(=O)c1ccc(-c2ccccc2)cc1 [Fenbufen] | 1 ± 0.06 | 1.08 ± 0.12
Cc1ccc(-c2cc(C(F)(F)F)nn2-c2ccc(S(N)(=O)=O)cc2)cc1 [Celecoxib] | 1.13 ± 0.057 | 1.09 ± 0.051
Cc1ccc(NC(=O)c2ccc(CN3CCN(C)CC3)cc2)cc1Nc1nc(-c2cccnc2)cs1 [Masitinib (AB1010)] | 0.268 ± 0.05 | 0.366 ± 0.26
CCOc1ccc(Cc2cc(C3OC(CO)C(O)C(O)C3O)ccc2Cl)cc1 (stereo not drawn) [Dapagliflozin] | 1.37 ± 0.23 | 1.74 ± 0.67
COc1cc2c(cc1OC)C1CC(OC(=O)C(N)C(C)C)C(CC(C)C)CN1CC2.Cc1ccc(S(=O)(=O)O)cc1.Cc1ccc(S(=O)(=O)O)cc1 (stereo not drawn) [Valbenazine tosylate] | 0.833 ± 0.14 | 1.01 ± 0.084
C=CC(=O)Nc1cccc(Oc2nc(Nc3ccc(N4CCN(C)CC4)cc3)nc3ccsc23)c1 | 0.393 ± 0.19 | 0.465 ± 0.07
NC(CO)(CO)CO.O=C(c1ccccc1)c1ccc2n1CCC2C(=O)O (stereo not drawn) [Ketorolac tromethamine salt] | 0.948 ± 0.075 | 1.05 ± 0.19

Compound | cell viability [1] | cell viability [2]
Nc1nc(F)nc2c1ncn2C1OC(COP(=O)(O)O)C(O)C1O (stereo not drawn) [Fludarabine Phosphate] | 0.174 ± 0.083 | 0.206 ± 0.052
Cc1cc2ncc(C(=O)NCC(C)(C)NCC(=O)N3CCCC3C#N)cn2n1 (stereo not drawn) [Anagliptin] | -0.0161 ± 0.12 | 1.23 ± 0.022
NC(CCC(=O)NC(CS)C(=O)NCC(=O)O)C(=O)O (stereo not drawn) [Glutathione] | 1.06 ± 0.11 | 1.1 ± 0.15
C=CCC1/C=C(\C)CC(C)CC(OC)C2OC(O)(C(=O)C(=O)N3CCCCC3C(=O)OC(/C(C)=C/C3CCC(O)C(OC)C3)C(C)C(O)CC1=O)C(C)CC2OC (stereo not drawn) [Tacrolimus (FK506)] | 1.14 ± 0.079 | 1.34 ± 0.11
COC(=O)NC(C(=O)N1CCCC1c1ncc(-c2ccc(-c3ccc(-c4cnc(C5CCCN5C(=O)C(NC(=O)OC)C(C)C)[nH]4)cc3)cc2)[nH]1)C(C)C (stereo not drawn) | 1.41 ± 0.14 | 1.18 ± 0.11
Cc1ccc(C(C)C)c(O)c1 [Thymol] | 0.9 ± 0.16 | 1.08 ± 0.2
CCC(C)(Oc1ccc(C2(c3ccc(OC(C)(CC)C(=O)O)cc3)CCCCC2)cc1)C(=O)O (stereo not drawn) [Clinofibrate] | 1.17 ± 0.14 | 1.23 ± 0.42
Nc1nc(N)c2nc(-c3ccccc3)c(N)nc2n1 [Triamterene] | 0.591 ± 0.14 | 0.842 ± 0.038
COc1cc2c3cc1Oc1c(OC)c(OC)cc4c1C(Cc1ccc(O)c(c1)Oc1ccc(cc1)CC3N(C)CC2)N(C)CC4.Cl.Cl (stereo not drawn) [Berbamine (dihydrochloride)] | 1.14 ± 0.35 | 1.04 ± 0.053
Cl.O=C1NCC2(CCN(CCc3ccccc3)CC2)O1 [Fenspiride HCl] | 1.02 ± 0.044 | 1.24 ± 0.015
CN(C)C/C=C/C(=O)Nc1cc2c(Nc3ccc(F)c(Cl)c3)ncnc2cc1OC1CCOC1.O=C(O)/C=C\C(=O)O.O=C(O)/C=C\C(=O)O (stereo not drawn) [Afatinib (BIBW2992) Dimaleate] | 0.22 ± 0.11 | 0.167 ± 0.22
Nc1nc(Cl)nc2c1ncn2C1OC(CO)C(O)C1F (stereo not drawn) [Clofarabine] | 0.5 ± 0.013 | 0.337 ± 0.13
C[S+](C)CCC(N)C(=O)O.[Cl-] (stereo not drawn) | 1.11 ± 0.29 | 1.08 ± 0.22
NC(=O)Cc1cccc(C(=O)c2ccccc2)c1N [Nepafenac] | 1.07 ± 0.029 | 0.958 ± 0.1
CC(C)C1C(=O)NC(CCCNC(=N)N)C(=O)NCC(=O)NC(CC(=O)O)C(=O)NC(Cc2ccccc2)C(=O)N1C.O=C(O)C(F)(F)F (stereo not drawn) | 1.13 ± 0.28 | 1.26 ± 0.087
CN(C(=O)c1c(O)c2ccccc2n(C)c1=O)c1ccccc1 [Roquinimex] | 0.937 ± 0.35 | 1.15 ± 0.038
CC(=O)C1CCC2C3CC(C)C4=CC(=O)CCC4(C)C3C(O)CC12C (stereo not drawn) [Medrysone] | 0.958 ± 0.024 | 1.15 ± 0.051
CNC(=O)c1ccc(N2C(=S)N(c3ccc(C#N)c(C(F)(F)F)c3)C(=O)C2(C)C)cc1F [Enzalutamide (MDV3100)] | 1.04 ± 0.077 | 0.808 ± 0.099
Cn1c(=O)cc(N2CCCC(N)C2)n(Cc2ccccc2C#N)c1=O (stereo not drawn) [Alogliptin(SYK-322)benzoate] | 0.986 ± 0.057 | 1.05 ± 0.088

Source: the supplement of paper PMC8866396
